Sampled rows, rich in hits. Any-hit rate of the full collection: about 6.9%.
BAZ2B block: qHTS Assay for Inhibitors of BAZ2B. Bromodomain adjacent to zinc finger domain protein 2B (Homo sapiens), Q9UIF8. AlphaScreen BAZ2B-H3K14Ac peptide displacement. Potency, µM (series often up to 114 µM), without a hit: at the top dose activity change, negative = inhibition, hits mostly inhibitors. 360,000 compounds, 4.4% hits. AID 504333, 2011; also: % is scaled to controls: 0 for no effect and ±100 for the full control effect; nearly all actives have a fitted effect of over 60% in size
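AlphaScreen luminescence quantifies BAZ2B engagement of H3K14Ac peptide; the protein and biotinylated peptide are both at 50 nM final, buffer PBS pH 7.4 with 0.01% Tween-20, all steps at room temperature.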
L3MBTL1 inh: qHTS Assay for the Inhibitors of L3MBTL1 | AlphaScreen L3MBTL1–H3K9me1 peptide binding | Lethal(3)malignant brain tumor-like protein 1 (Homo sapiens), Q9Y468 | 230,000 compounds, 0.66% hits | Potency, µM (top dose mostly 57.1 µM), without a hit: top-dose activity, negative = inhibition, usual class: inhibitors; also: % is scaled to controls: 0 for no effect and ±100 for the full control effect; nearly all actives have a fitted effect of over 60% in size
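Displacement of a biotinylated histone H3(1-15) peptide monomethylated at Lys9 (75 nM) from L3MBTL1 (50 nM) was measured by AlphaScreen after a 30 min room-temperature compound incubation; cefsulodin titration served as intraplate control.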
HP1b chromo inh: HTS for Inhibitors of HP1-beta Chromodomain Interactions with Methylated Histone Tails; 390,000 compounds, 0.56% hits; Chromobox protein homolog 1 (Homo sapiens), P83916; AlphaScreen HP1-beta / biotin-H3K9me3 peptide binding; Potency, µM (doses to about 114 µM), inactives show at the top dose activity change, negative = inhibition, actives largely listed as inhibitors; also: nearly all actives have a fitted effect of over 70% in size
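AlphaScreen: HP1-beta (50 nM) preformed 30 min with biotin-H3(1-18)K9me3 peptide (50 nM) in PBS pH 7.4, 0.01% Tween-20. Compound added for 30 min at RT, then streptavidin donor/nickel chelate acceptor beads (10 ug/mL) for 30 min.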
JMJD2A Tudor: qHTS Assay for Inhibitors of JMJD2A-Tudor Domain; Lysine-specific demethylase 4A (Homo sapiens), O75164; AlphaScreen JMJD2A-Tudor / H3K4me3 peptide binding; Potency, µM (highest dose often 114 µM), inactives show at the highest dose activity change, negative = inhibition, actives largely listed as inhibitors; 390,000 compounds, 4.4% hits; also: % is scaled to controls: 0 for no effect and ±100 for the full control effect; nearly all actives have a fitted effect of over 50% in size
PLK1 PBD inh: qHTS for Inhibitors of PLK1-PDB (polo-like kinase 1 - polo-box domain): Primary Screen | Serine/threonine-protein kinase PLK1 (Homo sapiens), P53350 | Potency, µM, for the others: max response, negative = inhibition, most hits filed as inhibitors | Plk1 PBD binding of FITC phosphopeptide, fluorescence polarization | 360,000 compounds, 2.8% hits | AID 720504, 2013; also: series mostly up to about 57 µM; % is scaled to controls: 0 for no effect and ±100 for the full control effect; nearly all actives have a fitted effect of over 65% in size
VDR inhibitor: Inhibitors of the vitamin D receptor (VDR): qHTS; 400,000 compounds, 0.93% hits; Potency, µM, without a hit: max response, negative = inhibition, usual class: inhibitors; VDR-SRC2-3 peptide fluorescence polarization, 2 h; Vitamin D3 receptor (Homo sapiens), P11473; AID 504847, 2011; also: % is scaled to controls: 0 for no effect and ±100 for the full control effect
Target sequence (P11473 whole entry, looked up): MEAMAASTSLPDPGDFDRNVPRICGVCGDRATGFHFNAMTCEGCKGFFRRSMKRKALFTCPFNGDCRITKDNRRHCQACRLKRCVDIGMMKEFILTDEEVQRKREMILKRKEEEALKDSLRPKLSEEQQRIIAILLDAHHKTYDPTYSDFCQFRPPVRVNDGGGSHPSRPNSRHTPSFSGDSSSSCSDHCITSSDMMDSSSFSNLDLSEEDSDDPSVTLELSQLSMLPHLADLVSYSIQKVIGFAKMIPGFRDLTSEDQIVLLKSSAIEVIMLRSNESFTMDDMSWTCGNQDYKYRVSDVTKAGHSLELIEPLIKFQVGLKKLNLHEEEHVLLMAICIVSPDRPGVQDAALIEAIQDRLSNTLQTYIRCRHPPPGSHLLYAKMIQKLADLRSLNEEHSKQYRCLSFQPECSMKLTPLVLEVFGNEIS
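The screen uses fluorescence polarization to detect compounds that interfere with recruitment of the SRC2-3 coactivator peptide to VDR; plates are read after 2 h at room temperature.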
* = called active by the depositor; ? = inconclusive; . = not tested or not shown; ! = not active in a repeat; [ ] = dose if it differs, or a comment. Calls follow the shape of the dose curve; as a rule, active = well fitted curve in the direction sought with a large enough effect; inconclusive = small, poorly fitted or top-dose-only effect, or another doubt; inactive = no such curve, though single readings can be large; an effect the other way counts as inactive or inconclusive. Potency is read from the fitted curve at half-maximal effect.

SMILES	BAZ2B block	L3MBTL1 inh	HP1b chromo inh	JMJD2A Tudor	PLK1 PBD inh	VDR inhibitor
Cc1ccc(NC(=O)c2cccc(C(F)(F)F)c2)cc1NC(=O)c1[nH]cnc1C(N)=O	56µM*	-10%	31%	?	-3%	-1%
O=S(=O)(Nn1cnnc1)c1ccccc1Cl	-3%	12%	21%	-7%[11.4 µM]	27µM*	-4%
O=C(Nc1nc2c(F)cccc2s1)c1ccc(S(=O)(=O)N2CCOCC2)cc1	1%	.	27%[57 µM]	-10%	.	2%
O=C(c1cc(-n2cnnc2)ccc1Cl)N1CCN(c2nc(-c3ccccc3)cs2)CC1	-2%	6%	?	56µM*	?	13%
Cc1ccccc1-c1nc(CS(=O)(=O)CC(=O)N2CCN(c3ccccc3)CC2)c(C)o1	?	.	1%	-28%	.	2%
O=C(Nc1nnc(C2=COCCO2)o1)c1ccc(Cl)cc1	56µM*	2%	33%	79µM*	0%	-6%
COc1ccc(C(=O)N2CCN(Cc3ccccc3[N+](=O)[O-])CC2)cc1	50µM*	1%	?	22µM*	-5%	0%
Oc1c(Br)cc(/C=N/n2c(-c3ccccc3)n[nH]c2=S)cc1Br	?	2%	5%	3.2µM*	?	?
Cc1cc(C(=O)COc2ccc(F)cc2Br)c(C)n1C1CC1	-5%	-10%	11%	-8%	-5%	-15%
CCn1c(CSc2nccn2C)nc2cc(C(=O)O)ccc21	50µM*	-5%	20%	32µM*	-18%	?
O=C1CCCC2=C1C1(CCCCC1)N=C(Nc1nc3ccccc3o1)N2	-14%	-13%	2%	?	-5%	-4%
Cc1cc2c(s1)c1cnn(Cc3ccc(C(C)(C)C)cc3)c(=O)c1n2C	.	.	.	-8%	.	.
CC1(C)CC(=O)C(/C=N/n2cnc3ccccc3c2=O)=C(O)C1	50µM*	.	34%	40µM*	-3%	13%
O=C(N=C1SC2CS(=O)(=O)CC2N1c1ccccc1)C1CC1 (stereo not drawn)	-3%	.	43%	19%	4%	-16%
CC(C)(C)NC(=O)NC(=O)CN1CCN(C(c2ccccc2)c2ccccc2)CC1	-27%	.	18%	-28%	-2%	25%
COc1cc(OC)c(Cl)cc1N	.	2%	?	-15%[11.4 µM]	6.7µM*	-29%
COC(=O)C1=C(NC(=O)c2ccccc2C)CCS1	-4%	2%	2%	79µM*	-11%	-15%
O=C(NNc1ncnc2ccccc12)c1cccc(Cl)c1	79µM*	.	37%	6%	-16%	0%
NNC(=O)c1nc[nH]c1C(=O)Nc1ccccn1	2.5µM*	?	38%	2.8µM*	-5%	10%
CN(C)CCCNS(=O)(=O)c1ccc(N2CCN(Cc3ccc4c(c3)OCO4)CC2)c([N+](=O)[O-])c1	22µM*	.	22µM*	5.6µM*	-19%	-21%
O=C(c1ccc(S(=O)(=O)Nc2ccccc2F)cc1)N1CCN(c2ccccc2O)CC1	2%	-3%	27%	32µM*	2%	-5%
Cc1cc(C)cc(C(=O)Nc2c3c(nn2-c2ccccc2C)CS(=O)(=O)C3)c1	-1%	.	33%	-29%	.	7%
COCCNC(=O)C(C)OC(=O)C1=Cc2ccccc2OC1 (stereo not drawn)	0%	9%	23%	-9%	-10%	-22%
CCCn1nnc(NC(=S)NC(=O)c2cccs2)n1	-29%	8%	-13%	7.9µM*	-8%	-18%
O=C(c1cc(S(=O)(=O)Nc2ccccc2F)c(Cl)cc1Cl)N1CCN(CCO)CC1	0%	.	26%	-8%	-13%	8%
O=c1c2ccccc2ncn1CCCOc1ccccc1[N+](=O)[O-]	4%	-2%	27%	1%	-1%	2%
Cc1ccc(C)c(NC(=O)CN2C(=O)C3(SCC(=O)N3c3ccc(C)c(C)c3)c3ccccc32)c1 (stereo not drawn)	0%[57.1 µM]	.	19%	-17%	.	7%
O=C(CSc1nnc(-c2cccnc2)n1C1CCCCC1)NC1CCCCC1	10%	17%	17%	-4%	-7%	5%
O=C(NCCc1ccccc1)c1ccccc1C(F)(F)F	.	.	.	.	-10%	.

Source: PubChem
